The list is not random: actives were taken first. Their share in the collection is about 0.51%.
E coli growth-1: E. coli growth inhibition; hit rate 0.21% among 330,000; AID 1053175; Escherichia coli growth, OD600, 23 h; active compounds read low; OD600 absorbance (no concentration beside the values);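 active = OD600 absorbance below the run mean of sample wells minus 3.6 SD, in any replicate, cut at about 0.56 in these data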
AddAB inh: less growth of phage-infected E. coli with AddAB | hit rate 0.29% among 330,000 | AID 435030 | inhibition, % at 11.9 µM | E. coli expressing H. pylori AddAB, absorbance growth; in the data active = inhibition above about 12%;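 also: 0% = vehicle wells of infected cells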
E coli growth-2: reduces bacterial viability in AddAB counter-screen | E. coli V3065 growth, OD600 absorbance, 18 h | inhibition, % at 11.9 µM | hit rate 0.27% among 330,000 | AID 449728;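 active = inhibition above the campaign's mean inhibition across all tested compounds plus 3 SD, cut at about 9.9% in these data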;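 also: uninfected addAB+ strain grown without phage in ampicillin broth; 0% = DMSO wells and 100% = ciprofloxacin 0.95 µg/ml wells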
phage Ecoli inh: E. coli growth loss with phage present. inhibition, % at 11.9 µM. hit rate 0.26% among 360,000. AID 651602. growth absorbance; in the data active = inhibition above about 11%
Tat transport: E. coli Tat transport inhibition | E. coli MC4100 TorA-mCherry Tat export, fluorescence | inhibition, % at 10 µM | hit rate 0.036% among 340,000 | AID 488895;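 active = mean replicate inhibition at least 50% and at least half of replicates individually reaching 50%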;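 also: exported cargo escapes ClpAP degradation while cytoplasmic cargo is degraded and loses fluorescence; 0% = median of neutral control wells and 100% = median of NaSCN control wells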
AddAB conf: confirmation screen: growth loss of phage-infected E. coli expressing H. pylori AddAB | inhibition, % at 11.9 µM | E. coli V3065 expressing H. pylori AddAB, T4 phage, OD; T4 phage with gene 2 nonsense mutations | hit rate 64% among 880 | AID 488942 | shares compounds with AddAB inh;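 active = mean inhibition above a set limit taken from the earlier primary screen, cut at about 13% in these data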;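 also: higher means less bacterial growth since AddAB block lets phage replicate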
RecBCD counter: AddAB counter-screen: growth loss of RecBCD+ E. coli infected with mutant T4 phage. shares compounds with AddAB inh. E. coli V66 + mutant T4 phage, OD growth. inhibition, % at 11.9 µM. hit rate 73% among 880. AID 488955;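 active = mean inhibition above the mean of solvent-only control wells plus 3 SD, cut at about 4% in these data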;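 also: optical density read after an 18 h incubation at 37 °C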
Bact viability: reduces bacterial viability, AddAB inhibitor counter-screen; AID 488956; absorbance (AddAB counterscreen); inhibition, % at 11.9 µM; hit rate 35% among 880; shares compounds with AddAB inh; in the data active = inhibition above about 25%
RecBCD conf: growth loss of phage-infected V66 E. coli, RecBCD confirmation screen | hit rate 45% among 890 | E. coli V66 + T4 2- phage, growth OD | inhibition, % at 11.9 µM | shares compounds with phage Ecoli inh | AID 651982;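 active = mean inhibition over triplicates exceeding the hit threshold derived in the original primary screen, cut at about 11% in these data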
Ecoli viability: counter-screen for RecBCD inhibitors: inhibitors of bacterial viability; shares compounds with phage Ecoli inh; E. coli viability, absorbance (OD) growth; inhibition, % at 11.9 µM; hit rate 29% among 890; AID 651983; in the data active = inhibition above about 20%;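 also: E. coli strain V66 grown with compound alone and no phage infection; 0% = bacteria with DMSO vehicle only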
AddAB phage OD: growth loss of phage-infected AddAB E. coli, RecBCD counter-screen; inhibition, % at 11.9 µM; hit rate 45% among 890; E. coli expressing H. pylori AddAB + T4 phage, OD growth; gene 2 mutant T4, recBCD-deleted host; AID 651984; shares compounds with phage Ecoli inh;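 active = mean inhibition above the solvent-only control wells' mean plus 3 SD, cut at about 22% in these data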;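 also: higher means less bacterial growth from phage killing when AddAB is blocked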
Numbers without * were called inactive; nt = not tested or not shown; ! = a repeat was not active.

SMILES	E coli growth-1	AddAB inh	E coli growth-2	phage Ecoli inh	Tat transport	AddAB conf	RecBCD counter	Bact viability	RecBCD conf	Ecoli viability	AddAB phage OD
CCn1cc(C(=O)NCCCN(C)C)c(=O)c2cc(F)c(N3CCN(C)CC3)cc21	0.051*	100*	99*	93*	37	97*	90*	101*	70*	99*	101*
C[N+](C)(C)CCCCCC(=O)C=NO	0.7	nt	nt	nt	nt	nt	nt	nt	nt	nt	nt
CCCCCCNC(=O)c1cn(CC)c2cc(N3CCN(C)CC3)c(F)cc2c1=O	0.067*	98*	97*	98*	79*	101*	100*	101*	101*	102*	101*
COc1ccc(C2CC=C(C(=O)O)C(c3ccccc3F)N2S(=O)(=O)c2ccccc2C)cc1 (centres undefined)	0.7	nt	nt	nt	nt	nt	nt	nt	nt	nt	nt
O=C(CN1C(=O)COc2ccccc21)Nc1ccccc1F	0.69	0	1	14*	22	nt	nt	nt	-3	-3	-3
COc1ccc(NC(=O)CSc2nnc(-c3ccc(F)cc3)o2)cn1	0.59	21*	9	24*	-76	29*	17*	20	21*	21*	39*
CC[C@@]12C(=O)N(c3ccccc3)C(=O)N1C(c1ccc(Br)cc1)C1C(=O)N(C(C)(C)C)C(=O)C12 (some centres undefined)	0.65	nt	nt	nt	nt	nt	nt	nt	nt	nt	nt
CCCCC(=O)NC(c1ccco1)c1cc(Cl)c2cccnc2c1O (centres undefined)	0.71	16*	24*	21*	2	18*	18*	15	10	12	15
O=C(CCC1CCCC1)NNC(=O)c1cc2ccccc2cc1O	0.67	18*	9	16*	-11	14*	14*	13	8	9	14
C=CCC(CC(=O)NCCO)C(=O)NC(COC(=O)C(CC=C)CC(=O)OC(C)(C)C)c1ccccc1 (centres undefined)	0.71	nt	nt	nt	nt	nt	nt	nt	nt	nt	nt
COc1cccc(N=Nc2ccc(O)c3ncccc23)c1	nt	8	7	13*	-14	nt	nt	nt	5	7	11
Cc1cc([N+](=O)[O-])ccc1-c1ccc(C2Nc3ccccc3C(=O)N2O)o1 (centres undefined)	0.59	31*	27*	24*	6	22*	24*	19	18*	21*	21
CC[n+]1c(/C=C/c2ccc(OC)c(OC)c2)ccc2ccccc21	0.65	3	0	-1	-2	nt	nt	nt	nt	nt	nt
CCCNC(=O)c1ccc2c(=O)c(O)c(-c3cccc(Br)c3)[nH]c2c1	0.66	15*	13*	20*	13	14*	13*	15	12*	13	16
O=C(O)CN1C(=O)/C(=C\c2cc(Br)ccc2OCc2ccc(Cl)cc2)SC1=S	0.64	nt	nt	2	18	nt	nt	nt	nt	nt	nt
CCn1cc(C(=O)NCc2cccnc2)c(=O)c2cc(F)c(N3CCN(C(=O)c4ccco4)CC3)cc21	0.051*	95*	94*	21*	10	98*	10*	99*	13*	14	103*
COc1cc(/C=C/C(=O)O)ccc1O	0.77	3	1	2	4	nt	nt	nt	nt	nt	nt
O=C(NCc1cccnc1)Nc1cccc(C(F)(F)F)c1	0.55	nt	nt	2	11	nt	nt	nt	nt	nt	nt
CNc1cccnc1C=NNC(N)=S	nt	nt	nt	4	-10	nt	nt	nt	nt	nt	nt
CCCCCOc1ccc(CSC(=N)N)cc1[N+](=O)[O-]	0.53*	13*	13*	13*	-21	15*	9.7*	12	2	4	14
Cc1[nH]nc(C(=O)NN=Cc2ccccc2Cl)c1N=NN(C)C	nt	nt	nt	14*	0	nt	nt	nt	8	10	42*
NC(=NNC(=O)c1sccc1OCc1ccc(Cl)cc1Cl)c1ccccn1	0.72	nt	nt	nt	nt	nt	nt	nt	nt	nt	nt
CC(=O)Nc1ccc(SCC(Cc2ccccc2)N2CCC(C(C)(C)C)CCC2=O)cc1 (centres undefined)	0.68	nt	nt	nt	nt	nt	nt	nt	nt	nt	nt
NC(=NCCCCCCN=C(N)/N=C(\N)Nc1ccc(Cl)cc1)/N=C(\N)Nc1ccc(Cl)cc1	nt	103*	105*	106*!	156*!	100*	101*	100*	104*	105*	104*
CC1Cc2ccccc2N1C(=O)CCn1c(=O)oc2ccccc21 (centres undefined)	0.66	-1	0	99*	10	nt	nt	nt	-7	-7	-2
SMILES	E coli growth-1	AddAB inh	E coli growth-2	phage Ecoli inh	Tat transport	AddAB conf	RecBCD counter	Bact viability	RecBCD conf	Ecoli viability	AddAB phage OD
Nc1ncnc2c1ncn2[C@@H]1O[C@H](CO)[C@@H](O)[C@@H]1O	nt	2	0	4	-6	nt	nt	nt	nt	nt	nt
Cn1c(/C=C/c2ccc([N+](=O)[O-])o2)nc2ccccc2c1=O	0.44*	63*	79*	nt	-2	99*	29*	100*	nt	nt	nt
CCCCC1CC1C(NC(=O)c1cccs1)c1ccc(Cl)cc1 (centres undefined)	0.7	nt	nt	nt	nt	nt	nt	nt	nt	nt	nt
CC(=O)OCC1=CC2OC(=O)C3=COC(OC4OC(CO)C(O)C(O)C4O)C1C32 (centres undefined)	0.71	nt	nt	nt	nt	nt	nt	nt	nt	nt	nt
COc1ccccc1/C=C/C=Nn1c(-c2ccccc2)n[nH]c1=S	0.65	nt	nt	nt	nt	nt	nt	nt	nt	nt	nt
O=C(Oc1c(Cl)cc(Cl)c2cccnc12)c1cccs1	0.14*	40*	43*	42*	7	51*	53*	56*	44*	53*	41*
C#CCOCCOCCOCCNc1nc(N2CCN(C(=O)C(CCCCN)n3cc(CCCC)nn3)CC2)nc(N2CCN(C(=O)C(CCCCN)n3cc(CCCC)nn3)CC2)n1 (centres undefined)	0.69	nt	nt	nt	nt	nt	nt	nt	nt	nt	nt
CCC(=O)NC(c1ccc(Cl)cc1Cl)c1ccc2cccnc2c1O (centres undefined)	nt	20*	22*	22*	1	20*	19*	19	15*	17	27*

Source: PubChem BioAssay (several laboratories)
